AC50 and outcome data for 40 compounds are collected here from PubChem BioAssay (EPA / NIEHS).

Molecules are shown by their SMILES. Inconclusive results are not listed. Calls of active or inactive are those of the source. The calls were made as follows: active = hit-call score of the fitted dose curve at least 0.9, where 1 is the maximum; inconclusive = response in the unintended direction; inactive = score below 0.9.

By AC50 is commonly meant the concentration at which the activity in the assay is half-maximal.

Read-out in the assay: xenobiotic metabolism (CYP1A2), CYP1A2 (gene 1544)
Put plainly: CLD_CYP1A2_6hr: CellzDirect (CLD) Gene Expression Assay for xenobiotic metabolism (CYP1A2) at 6 hours (AID 2283663).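 As to AC50: potency is for induction meaning a rise in mRNA above DMSO.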 The protocol:
CLD_6hr is a cell-based, multiplexed-readout assay that uses hepatocyte, a human liver primary cell, with measurements taken at 6 hours after chemical dosing in a 96-well plate.CLD_CYP1A2_6hr is one of 16 assay component(s) measured or calculated from the CLD_6hr assay. It is designed to make measurements of mRNA induction, a form of inducible reporter, as detected with chemiluminescence signals by Quantitative Nuclease Protection Assay (qNPA) technology.Data from the assay component CLD_CYP1A2_6hr was analyzed at the endpoint, CLD_CYP1A2_6hr, in the positive analysis fitting direction relative to DMSO as the negative control and baseline of activity. Using a type of inducible reporter, gain-of-signal activity can be used to understand changes in the reporter gene as they relate to the gene CYP1A2. Furthermore, this assay endpoint can be referred to as a primary readout. To generalize the intended target to other relatable targets, this assay endpoint is annotated to the cyp intended target family, where subfamily is xenobiotic metabolism.
Human hepatocyte cultures were treated daily for two consecutive days with fresh dosing solutions containing appropriate concentrations of the 320 ToxCast chemicals (chemical identities were blinded to CellzDirect and other ToxCast collaborators), vehicle control (0.2% DMSO), and positive control inducers as summarized in Table 1. Due to the large number of treatment groups and chemicals examined, the ToxCast chemicals were divided into two groups (spanning two independent cultures of hepatocytes from separate donor preparations (Hu778: ToxCast plates 1 and 2; Hu776: ToxCast plates 3 and 4). Each preparation of human hepatocyte cultures was treated with respective vehicle control, medium only control, set of six positive controls/reference chemicals for the five hepatic receptor pathways, and a subset of eight of the ToxCast chemicals (indoxacarb, pyrithiobac-sodium, norflurazon, cyhalofop-butyl, methomyl, thiram, acetochlor, and propiconazole). These replicate data, coupled with internal replicates designed within the blinded ToxCast chemical library, provided additional data to evaluate interindividual differences between hepatocyte preparations and their potential impact on chemical profiles.Cell morphology and integrity were evaluated using phase-contrast microscopy as an indicator of hepatocyte cell health (Tyson & Green, 1987). Cultures for each treatment group (i.e., media, vehicle [0.2% DMSO], positive control inducers [multiple concentrations], and the ToxCast chemicals [multiple concentrations]) were observed and cell morphology was assessed relative to vehicle control cultures at each harvest time point (0, 6, 24, or 48 h). […] Images were evaluated at the conclusion of the study to assess changes in cell integrity and account for the effects of chemical exposure on uncharacteristic changes in concentration-dependent gene expression profiles. The results from these determinations of apparent cytotoxicity were annotated (yes/no) alongside the corresponding qNPA data for reference.At the conclusion of each treatment period, hepatocyte cultures (96-well) were washed with 1 volume of HBSS, lysed by addition of 25 ul ArrayPlate lysis buffer (HTG, Tucson, AZ), and 70 ul/well of Denaturation Oil, denatured by incubation at 95C for 10 min, and frozen at approximately -70C until analysis by nuclease protection assay (qNPA) (Roberts et al., 2007). For qNPA analysis, cell lysates were thawed at 50C for approximately 30 min, qNPA probes were added, and samples were incubated at 95C for 10 min to begin the detection process by denaturing the target RNA, dissociating the duplexes and secondary structure hybridization. At the conclusion of the hybridization period, S1 nuclease reagent was added to each sample to digest all nonprotected nucleotides at 50C for 60-90 min. […]
With `CC(C1CC1)C(O)(Cn1cncn1)c1ccc(Cl)cc1` (stereo not given), the AC50 was 0.00638 µM (active). `CCOC(=O)CC(SP(=O)(OC)OC)C(=O)OCC` (stereo not given): the outcome was inactive. For the compound `CC1=NNC(=O)N(/N=C/c2cccnc2)C1`, the outcome was inactive. Consider `CNC(=O)ON=C(C)SC`, for which the result was inactive. Regarding `CC(COc1ccc(Oc2ccccc2)cc1)Oc1ccccn1` (stereo not given), the compound was called inactive. As for `CCCCOC(=O)[C@@H](C)Oc1ccc(Oc2ccc(C#N)cc2F)cc1`, the call was inactive.

In the case of `CNC(=O)Oc1cccc2c1OC(C)(C)O2`, the AC50 is 3.97 µM (active). In the case of `CCCSP(=O)(OCC)SCCC`, the compound was classed as inactive.

Turning to `Cc1ccn2nc(S(=O)(=O)Nc3c(F)cccc3F)nc2n1`, the call was inactive.

`CCC(=NOC/C=C/Cl)C1=C(O)CC(C2CCOCC2)CC1=O` (stereo not given): the compound was called inactive. Consider `CSc1nc(NC(C)C)nc(NC(C)C)n1`, for which the compound was classed as inactive. As for `COP(=O)(OC)SCn1c(=O)oc2cc(Cl)cnc21`, the compound was classed as inactive. Take `CC(C)[C@H](C(=O)O[C@H](C#N)c1cccc(Oc2ccccc2)c1)c1ccc(Cl)cc1`: the result was inactive. Turning to `CCOP(=S)(OCC)Oc1cc(C)nc(C(C)C)n1`, the AC50 was 0.589 µM (active). Regarding `CCCSP(=O)(OCC)Oc1ccc(Br)cc1Cl` (stereo not given), the compound was called inactive. As to `COc1cccc(C(=O)NN(C(=O)c2cc(C)cc(C)c2)C(C)(C)C)c1C`, the result was inactive. Turning to `CCc1cccc(C)c1N(C(=O)CCl)C(C)COC` (stereo not given), the call was inactive.

`CC(Oc1cccc(Cl)c1)C(=O)O` (stereo not given): the compound was called inactive. `CN1COCN(Cc2cnc(Cl)s2)C1=N[N+](=O)[O-]`: the call was inactive. Regarding `CNc1cnn(-c2cccc(C(F)(F)F)c2)c(=O)c1Cl`, the AC50 is 38.7 µM (active). For the compound `CCCOCC(=Nc1ccc(Cl)cc1C(F)(F)F)n1ccnc1`, the AC50 is 1.89 µM (active). Turning to `CN(C)[C@@H]1C(=O)C(C(N)=O)=C(O)[C@@]2(O)C(=O)C3=C(O)c4c(O)cccc4[C@@](C)(O)[C@H]3[C@H](O)[C@@H]12`, the outcome was inactive. Still for that read-out and setting: in the case of `COP(=O)(NC(C)=O)SC` (stereo not given) it was “inactive”; in that of `Cc1nn(-c2cc(NS(C)(=O)=O)c(Cl)cc2Cl)c(=O)n1C(F)F`, “inactive”; in that of `CN(C)C(=O)Nc1cccc(C(F)(F)F)c1`, “inactive”. Turning to `CC[C@H](C)[C@H]1O[C@]2(C=C[C@@H]1C)C[C@@H]1C[C@@H](C/C=C(\C)[C@@H](O[C@H]3C[C@H](OC)[C@@H](O[C@H]4C[C@H](OC)[C@@H](NC)[C@H](C)O4)[C@H](C)O3)[C@@H](C)/C=C/C=C3\CO[C@@H]4[C@H](O)C(C)=C[C@@H](C(=O)O1)[C@]34O)O2`, the AC50 was 10.5 µM (active). With `Cc1cc(C2CC2)nc(Nc2ccccc2)n1`, the AC50 is 1.99 µM (active). As to `COP(=O)(OC)OC(Br)C(Cl)(Cl)Br` (stereo not given), the compound was called inactive. The same measure, in the same setting: the result for `CSc1nnc(C(C)(C)C)c(=O)n1N` reads “inactive”; that for `N#CSCSC#N`, “inactive”. Still for that read-out and setting: the result for `CCOP(=O)(OCC)Oc1cc(C)nc(C(C)C)n1` reads “inactive”. As for `CCOP(=S)(OCC)SCCSCC`, the AC50 is 3.97 µM (active). Regarding `CCCCSP(=O)(SCCCC)SCCCC`, the concentration at half-maximal activity (AC50) is 2.96 µM (active).

For `CCC(=O)Nc1ccc(Cl)c(Cl)c1`, the concentration at half-maximal activity (AC50) was 8.75 µM (active). Regarding `CC(C)N(C(=O)SCC(Cl)=C(Cl)Cl)C(C)C`, the outcome was inactive. Take `CCNc1nc(Cl)nc(NC(C)(C)C#N)n1`: the compound was called inactive. Turning to `Nc1c(Cl)cc([N+](=O)[O-])cc1Cl`, the compound was classed as inactive.

For `CCOP(=S)(Oc1cnc(C(C)(C)C)nc1)OC(C)C` (stereo not given), the compound was classed as inactive.

`O=c1ccc(=O)[nH][nH]1`: the compound was called inactive. Consider `C#CCC1=C(C)C(OC(=O)C2C(C=C(C)C)C2(C)C)CC1=O` (stereo not given), for which the call was inactive.
